# Several values for one entry are separate records, joined by “and”; a condition that tells them apart may be missing. Identical values can stand only once.
# How the values were obtained:
# [1] = biological target: Bromodomain-containing protein 4 (Homo sapiens) (UniProt O60885); conditions: Compound concentration 10.0 uM, Protein concentration 2.0 uM
# [2] = biological target: T1, Transcription intermediary factor 1-alpha (Homo sapiens) (UniProt O15164); conditions: Compound concentration 10.0 uM, Protein concentration 2.0 uM
# T1 sequence (whole entry): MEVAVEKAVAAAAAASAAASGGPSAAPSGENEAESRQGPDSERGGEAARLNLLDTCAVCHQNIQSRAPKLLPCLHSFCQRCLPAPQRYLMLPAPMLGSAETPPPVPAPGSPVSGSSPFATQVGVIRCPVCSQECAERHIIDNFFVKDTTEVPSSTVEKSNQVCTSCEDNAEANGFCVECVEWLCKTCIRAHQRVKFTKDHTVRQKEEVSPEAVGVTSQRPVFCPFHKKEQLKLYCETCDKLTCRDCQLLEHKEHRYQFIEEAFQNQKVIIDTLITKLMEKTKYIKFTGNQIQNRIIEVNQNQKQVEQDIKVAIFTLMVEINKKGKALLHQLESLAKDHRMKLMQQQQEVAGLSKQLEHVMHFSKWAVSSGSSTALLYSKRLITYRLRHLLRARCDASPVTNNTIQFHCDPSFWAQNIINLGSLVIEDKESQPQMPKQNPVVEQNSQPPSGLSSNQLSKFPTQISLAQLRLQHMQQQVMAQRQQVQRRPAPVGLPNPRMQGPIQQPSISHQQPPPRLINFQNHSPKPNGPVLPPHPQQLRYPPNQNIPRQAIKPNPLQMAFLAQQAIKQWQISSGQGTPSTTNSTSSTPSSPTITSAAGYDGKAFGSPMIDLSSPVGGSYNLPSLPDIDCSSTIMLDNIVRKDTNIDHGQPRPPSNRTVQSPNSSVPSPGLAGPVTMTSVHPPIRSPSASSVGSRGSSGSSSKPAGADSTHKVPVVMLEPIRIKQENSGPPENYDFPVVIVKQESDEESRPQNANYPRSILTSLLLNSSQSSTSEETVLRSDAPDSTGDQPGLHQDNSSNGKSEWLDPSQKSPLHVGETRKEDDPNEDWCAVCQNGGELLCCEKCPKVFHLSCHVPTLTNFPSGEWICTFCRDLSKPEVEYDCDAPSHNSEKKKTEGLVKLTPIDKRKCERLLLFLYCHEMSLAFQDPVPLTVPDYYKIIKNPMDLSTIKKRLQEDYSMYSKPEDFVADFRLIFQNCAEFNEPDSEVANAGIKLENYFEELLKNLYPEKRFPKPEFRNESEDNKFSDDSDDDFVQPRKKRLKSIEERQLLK
structure (smiles),measurement,setting,value
CCC(=O)N1CCOc2c(cc(-c3ccc(OC)c(OC)c3)cc2OC[C@H]2CCCN(C)C2)C1,ΔTm,[1],2.08 °C and 2.81 °C
same,ΔTm,[2],1.25 °C

# — ChEMBL document CHEMBL4649985, “Generation of a Selective Small Molecule Inhibitor of the CBP/p300 Bromodomain for Leukemia Therapy” (Cancer Res, 2015)
